An excerpt weighted towards active compounds, which were near 7.9% of everything screened.
KB-V1 cytotox: kills drug-selected multidrug resistant KB-V1 cells. KB-V1 MDR cells viability, CellTiter-Glo, 72 h. Potency, µM (top dose mostly 46.1 µM), usual class: cytotoxic. 400,000 compounds, 3.4% hits. AID 1347076; note: % is set by controls: 0 for no effect and ±100 for the full control effect; nearly all actives have a fitted effect of over 60% in size
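Luminescent ATP read-out (CellTiter-Glo, 10 min) measures survival of drug-selected KB-V1 MDR cells after 72 h, 37 degrees C compound exposure. Medium: phenol-red-free DMEM, 10% FBS. Values from fitted concentration-response curves.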
HT1080 IDH1KD tx: kills HT-1080 cells with IDH1 knockdown | HT-1080 IDH1 knockdown viability, ATP luminescence, 48 h | 360,000 compounds, 2% hits | Potency, µM (top dose mostly 46.1 µM), without a hit: top-dose activity, negative = toxicity, most hits filed as cytotoxic;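 note: 0% = DMSO wells and -100% = cell-free medium wells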
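% activity derives from luminescence (CellTiter-Glo), normalised to DMSO and no-cell wells. HT-1080-IDH1KD cells, 750/well, had 48 h compound exposure at 37 °C.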
MCF10A rereplic: inducers of DNA re-replication in MCF 10A breast cells | Potency, µM (doses to about 46.1 µM), without a hit: at the highest dose activity, positive = re-replication, most hits filed as activators | MCF 10A DNA re-replication, Hoechst nuclear intensity, 48 h | 350,000 compounds, 2.9% hits | AID 624296; note: % of control where 0% means no effect; nearly all actives have a fitted effect of over 50% in size
KB-3-1 cytotox: KB-3-1 parental cell cytotoxicity; KB-3-1 viability, CellTiter-Glo ATP luminescence, 72 h; Potency, µM (series often up to 46.1 µM), usual class: cytotoxic; 400,000 compounds, 1.4% hits; note: % is set by controls: 0 for no effect and ±100 for the full control effect; nearly all actives have a fitted effect of over 60% in size
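Cytotoxicity in the drug-sensitive parental line KB-3-1 was scored as loss of CellTiter-Glo luminescence following 72 h incubation with compound. Values come from curve fitting of normalized concentration-response data.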
HT1080-NT tox: kills 2HG-producing HT-1080-NT fibrosarcoma cells; HT-1080-NT fibrosarcoma viability, CellTiter-Glo ATP luminescence, 48 h; Potency, µM (series often up to 46.1 µM), inactives show at the highest dose activity, negative = less viability, most hits filed as cytotoxic; 360,000 compounds, 1.6% hits; AID 686970;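 note: NT is the 2HG producing partner of a matched IDH1 knockdown line; 0% = DMSO-treated cells and -100% = media-only wells without cells; nearly all actives have a fitted effect of over 55% in size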
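Viability by CellTiter-Glo luminescence after 48 h compound exposure at 37C of HT-1080-NT cells (750/well, RPMI, 5% FBS). % activity scaled between DMSO wells and medium-only wells, then curve-fitted and categorized by curve class.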
SW480 rereplic: induces DNA re-replication in SW480 colon adenocarcinoma cells; SW480 DNA re-replication, Hoechst DNA content imaging, 48 h; Potency, µM (doses to about 46.1 µM), for inactives: top-dose re-replication activation, hits mostly activators; 340,000 compounds, 1.8% hits; note: % of control where 0% means no effect; nearly all actives have a fitted effect of over 55% in size
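SW480 cells exposed to compounds for 48 hr at 37 C, 5% CO2, then Hoechst-stained 40 min. Nuclear DNA content imaged by fluorescence scanning (405 nm excitation, 500-530 nm emission); re-replication scored as increased high-intensity nuclei.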
The depositor's hits bear a star; i = inactive; u = inconclusive; x = no result shown; [ ] = another dose, or the depositor's remark. Calls come from the whole dose curve; as a rule, active = well fitted curve in the direction sought with a large enough effect; inconclusive = small, poorly fitted or top-dose-only effect, or another doubt; inactive = no such curve, though single readings can be large; an effect the other way counts as inactive or inconclusive. Potency is the fitted concentration of half-maximal effect.

SMILES	KB-V1 cytotox	HT1080 IDH1KD tx	MCF10A rereplic	KB-3-1 cytotox	HT1080-NT tox	SW480 rereplic
O=S(=O)(c1ccccc1)c1nc(NC2CC2)sc1Cl	u	-1.6%	6.8%	i	-28.3%	-4.2%
COc1ccccc1CNC(=O)CN1C(=O)COc2ccc(S(=O)(=O)Nc3ccccc3)cc21	i	x	x	i	x	x
N#CCCn1cc(C(=O)Nc2cccc(C(=O)O)c2)c(-c2ccc(Cl)cc2)n1	i	-0.6%	4.1%	i	2.1%	4.11µM*
CCc1ccc(C(=O)N2CCC(c3nc4ccccc4s3)CC2)cc1	i	-17.2%	u	i	-3.1%	7.0%
CC(CNC(=O)Cn1ccc(NC(=O)OCc2ccccc2)nc1=O)c1ccccc1 (configuration not stated)	i	21.6%	10.0%	i	7.1%	-4.4%
CC(=O)c1ccc(NC(=O)COC(=O)c2c3c(nc4ccccc24)/C(=C\c2cccs2)CCC3)cc1	16.4µM*	u	5.8µM*	i	-21.2%	20.6µM*
Cc1ccc(-c2csc3ncnc(NCCN4CCOCC4)c23)cc1	i	-20.5%	u	i	-27.7%	17.1%
CCOC(=O)CNC(=O)C(Cc1ccccc1)NS(=O)(=O)c1cccs1 (configuration not stated)	i	-3.2%	20.6µM*	i	-4.7%	1.0%
COc1cc(C(=O)OCCc2c(C)nc3nc[nH]n3c2=O)cc(OC)c1OC	i	7.6%	-12.6%	i	10.5%	-27.9%
Cc1cccc(/C=N\NC(=O)c2ccc(Cl)cc2)c1O	u	3.26µM*	13.0%	u	u	u
CCCCn1c(=O)[nH]c(=O)c2c1nc(-c1ccc(-c3ccc(F)cc3)o1)n2C	i	10.8%	10.3µM*	i	5.2%	u
COc1ccc(C2C(C(=O)Nc3ccc(C)cc3C)=C(C)Nc3nc(SCc4cccc(C)c4)nn32)c(OC)c1 (configuration not stated)	u	x	x	i	x	x
COc1ccccc1CNC(=O)c1ccccc1OC	u	4.4%	9.2µM*	i	11.7%	-12.4%
C=CCn1c(N)c(C(=O)Nc2cccc(C)c2)c2nc3ccccc3nc21	20.6µM*	u	u	i	-8.5%	u
O=C(CN1CCN(S(=O)(=O)c2ccc(Br)cc2)CC1)N/N=C/c1ccc(Br)s1	20.6µM*	u	-6.7%	i	-20.5%	2.8%
O=[N+]([O-])c1ccc(Cl)c(C2Nc3cccc4cccc(c34)N2)c1	u	-5.5%	165.8%[0.0737 µM]	10.3µM*	-24.9%	0.9%
CCOC(=O)Cc1nnc(NC(=O)CSc2nncn2C)s1	i	0.0%	6.51µM*	i	1.2%	u
CCCn1c(=N)n(CC(=O)O)c2ccccc21	i	0.1%	-3.5%	i	-5.4%	-3.7%
S=c1[nH]nc(-c2ccc(Br)cc2)n1Cc1ccco1	i	-2.9%	-0.8%	i	2.4%	-6.2%
CC(Oc1cc(-c2ccccc2)cc2ccccc12)C(=O)N1CCOCC1 (configuration not stated)	6.51µM*	-2.6%	15.5%	u	-0.6%	5.7%
COc1ccc(CCn2c(N3CCN(C)CC3)nc3c2c(=O)[nH]c(=O)n3C)cc1	i	10.6%	3.9%	i	10.8%	-6.7%
CCOc1ccccc1NC(=O)CSc1nc2ccccc2nc1N1CCCC1	i	-1.7%	14.6µM*	i	-2.6%	u
C[C@H](CO)N1C[C@H](C)[C@H](CN(C)C(=O)c2ccc(N3CCN(C)CC3)cc2)OCc2cnnn2CCCC1=O	i	10.7%	x	i	17.9%	x
COc1ccc(NS(=O)(=O)c2cc(NC(=O)CCNC(C)=O)ccc2N2CCCCC2)cc1	i	0.7%	-1.2%	i	-2.7%	63.9%
COc1ccc(CNc2ncc(-c3ccc(F)cc3)n2C)c2ccccc12	u	u	u	i	23.1µM*	2.1%
SMILES	KB-V1 cytotox	HT1080 IDH1KD tx	MCF10A rereplic	KB-3-1 cytotox	HT1080-NT tox	SW480 rereplic
CC(Oc1ccc(Cl)cc1Cl)C(=O)NCc1ccncc1 (configuration not stated)	20.6µM*	-5.6%	-0.8%	i	0.1%	-1.9%
Cc1ccccc1OCC(O)CN1CCN(CCN2C(=O)c3cccc4cccc(c34)C2=O)CC1 (configuration not stated)	u	5.4%	15.0%	u	3.3%	10.0%
O=C(c1cccc(S(=O)(=O)N2CCCCCC2)c1)N1CCN(c2ccccc2F)CC1	u	0.0%	15.3%	i	-0.9%	14.4%
Cc1ccc(C(=O)Nc2nc(COc3ccccc3)cs2)s1	u	u	20.6µM*	i	u	u
Cc1cccc(C)c1OCc1cc(C(=O)N2CCN(Cc3nccn3C)CC2)no1	i	7.1%	u	i	6.9%	-18.9%
COC(=O)c1ccc(Nc2cc(C)nc3ccc(C)cc23)cc1	u	23.1µM*	18.4µM*	6.51µM*	20.6µM*	18.4µM*
Cc1ccc(Cl)cc1-n1ncc2c(NC3CCCCCC3)ncnc21	u	x	x	20.6µM*	x	x
O=C(CCNS(=O)(=O)c1cccc2nonc12)NC1CCCc2ccccc21 (configuration not stated)	23.1µM*	-8.4%	18.3%	i	-3.9%	5.9%
O=[N+]([O-])c1ccc(S(=O)(=O)N2CCn3cccc3C2c2ccccc2F)cc1 (configuration not stated)	i	x	x	i	x	x
COc1cc(CC(=O)OCC(=O)NC2CCCCC2)cc(OC)c1OC	i	16.2%	-1.7%	i	4.9%	-4.0%
Cn1c(=O)n(C)c2cc(NC(=O)COc3ccccc3)ccc21	i	-1.1%	1.6%	i	0.1%	-12.2%
O=C(O)c1ccc2c(c1)OCCO2	i	25.4%	0.8%	i	u	0.6%
COc1ccc(Cc2nnc(NC(=O)c3ccc(OC)c(OC)c3)s2)cc1	i	-12.7%	3.66µM*	u	-12.7%	u
CC(=O)Nc1ccc(S(=O)(=O)NC(C)C(=O)OCC(=O)Nc2ccc(F)cc2Cl)cc1 (configuration not stated)	i	-13.0%	x	i	9.9%	x
Cn1c(=O)c(C(=O)Nc2ccccc2S(N)(=O)=O)c(O)c2ccccc21	u	-24.9%	13.7%	i	-18.7%	-5.9%
COc1ccc(NC(=O)c2c(F)cccc2F)cc1S(=O)(=O)Nc1ccc(Br)cc1	10.3µM*	-19.1%	u	i	-0.6%	u
COc1ccc(C)cc1NC(=O)CC1COc2ccccc2O1 (configuration not stated)	i	12.0%	u	i	-1.1%	0.3%
Cc1oc(-c2cccc(Cl)c2)nc1CN1CCC(C(=O)N2CCN(c3ccccn3)CC2)CC1	i	-2.4%	1.5%	i	-0.9%	3.6%

Screening data from PubChem.
